About 83,000 compounds went through this panel and 20% of them were active in at least one assay; those are over-represented in the sample as a whole.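 Cells were grown in 96-well plates and exposed to the test compound at a single concentration for 48 hours; results are reported as percent growth, with values below 10 considered active.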 Unmarked numbers belong to inactive results. Activity calls are given as the source filed them.

Some test systems named below: NCI-H23 lung; NCI-H226 lung; NCI-H322M lung; HOP-62 NSCLC; NCI-H460 lung; HOP-92 NSCLC; NCI-H522 lung; A549/ATCC NSCLC; 786-0 renal; DU-145 prostate; K-562 leukemia; MALME-3M melanoma; MDA-MB-231 breast; RXF 393 renal; SF-268 CNS; SF-295 CNS; SF-539 CNS; UACC-257 melanoma; M14 melanoma; COLO 205 colon.
Common to all, as to test: NCI-60 one-dose screen, 48 h (100 = growth as untreated, 0 = no growth, -100 = all killed)
Details in all cases: 10 µM unless noted

Take `CN(C)CCS(=O)(=O)Nc1cc(-c2ccc3ncc(C#N)c(Nc4ccc(F)c(Cl)c4)c3c2)cnc1Cl`: the growth in the test with NCI-H23 lung is -28.5% (active); in the test with NCI-H226 lung, -15.2% (active); in the test on NCI-H322M lung, -54.5% (active); with HOP-62 NSCLC, 0.0433% (active); with NCI-H460 lung, 0.906% (active); in the test on HOP-92 NSCLC, -17.9% (active). Besides, the growth in the test with NCI-H522 lung is -39.8% (active); with A549/ATCC NSCLC it was -30.5% (active); with 786-0 renal it was -20.1% (active); in the test with DU-145 prostate, -10.3% (active); in the test with K-562 leukemia, 6.62% (active); in the test on MALME-3M melanoma, -50.5% (active). In addition, the growth was -39.5% (active) in the test on MDA-MB-231 breast; -56% (active) in the test on RXF 393 renal; -41% (active) in the test on SF-268 CNS; -19% (active) in the test on SF-295 CNS; -36.4% (active) in the test on SF-539 CNS; -17.3% (active) in the test on UACC-257 melanoma. In addition, the growth in the test on M14 melanoma was -40.4% (active).
Regarding `O=C(/C=C/c1sc(Cl)nc1Cl)c1ccc(F)cc1`, the growth in the test with NCI-H23 lung is 94%; in the test on NCI-H226 lung, 96.4%; with NCI-H322M lung, 100%; in the test with HOP-62 NSCLC, 95.6%; in the test with NCI-H460 lung, 102%; in the test on HOP-92 NSCLC it was 96.9%. For the same molecule, the growth is 86.6% in the test with NCI-H522 lung; 98.4% with A549/ATCC NSCLC; 95.8% in the test with 786-0 renal; 92% in the test with DU-145 prostate; 10% in the test on K-562 leukemia; 79.3% in the test with MALME-3M melanoma. Further, the growth was 81.5% in the test on MDA-MB-231 breast; 93.3% in the test with RXF 393 renal; 92.8% with SF-268 CNS; 95.7% in the test on SF-295 CNS; 66.8% in the test with SF-539 CNS; 95.9% with UACC-257 melanoma. Further, the growth in the test with M14 melanoma was 78.4%.
As to `Cc1nc2ccccc2n1-c1ncnc2c1CC(C)c1ccccc1N2C` (configuration not stated), the growth with NCI-H23 lung was 85.6%; in the test on NCI-H226 lung it was 89.7%; in the test with NCI-H322M lung it was 97.8%; with HOP-62 NSCLC it was 68.4%; in the test with NCI-H460 lung, 102%; with HOP-92 NSCLC, 51.4%. Besides, the growth with NCI-H522 lung is 72.5%; in the test on A549/ATCC NSCLC, 70.8%; with 786-0 renal, 92%; in the test with COLO 205 colon, 88%; with DU-145 prostate, 96.2%; in the test with K-562 leukemia, 31.2%. Further, the growth was 105% in the test on MALME-3M melanoma; 102% in the test with RXF 393 renal; 94.2% with SF-268 CNS; 77.9% in the test on SF-295 CNS; 93.9% with SF-539 CNS; 91.5% in the test on UACC-257 melanoma. Further, the growth in the test with M14 melanoma was 71.3%.
Turning to `COc1cc2cc(Oc3ccc(NC(=O)Nc4cccc(C(F)(F)F)c4)cc3)c(C)nc2cc1OCCN1CCOCC1`, the growth in the test on NCI-H23 lung is 15.4%; in the test with NCI-H226 lung, 57%; in the test with NCI-H322M lung, 80.4%; in the test with HOP-62 NSCLC it was 50.8%; with NCI-H460 lung, 16.4%; with HOP-92 NSCLC, 33.9%. Moreover, the growth with NCI-H522 lung is 29.3%; in the test on A549/ATCC NSCLC it was 15.8%; with 786-0 renal it was 67.3%; with DU-145 prostate, 33.5%; in the test with K-562 leukemia it was 11.6%; in the test with MALME-3M melanoma, 55%. The growth in the test with MDA-MB-231 breast is 57.9%; with RXF 393 renal it was 62%; in the test on SF-268 CNS, 55.8%; in the test on SF-295 CNS, 26.7%; with SF-539 CNS, 73.7%; in the test on UACC-257 melanoma, 31%. In addition, the growth in the test on M14 melanoma was 34.3%.
As for `CCOC(=O)c1cn2ncnc(Oc3ccc(NC(=O)NCCN4CCOCC4)c(Cl)c3)c2c1C`, the growth is 99.6% with NCI-H23 lung; 92.9% in the test with NCI-H226 lung; 88.7% with NCI-H322M lung; 87.1% in the test on HOP-62 NSCLC; 100% with NCI-H460 lung; 91.7% in the test on HOP-92 NSCLC. Moreover, the growth is 93.9% in the test on NCI-H522 lung; 99.2% in the test on A549/ATCC NSCLC; 102% with 786-0 renal; 109% in the test on DU-145 prostate; 98.3% in the test with K-562 leukemia; 91.5% in the test on MALME-3M melanoma. The growth with MDA-MB-231 breast was 100%; with RXF 393 renal, 94.2%; in the test with SF-268 CNS, 94.9%; in the test with SF-295 CNS it was 98.4%; with SF-539 CNS, 95.6%; in the test with UACC-257 melanoma, 95.8%. In addition, the growth in the test on M14 melanoma was 91.3%.
For the molecule `COc1ccn2c(C(C)=O)cc(C(=O)c3ccc4c(c3)Sc3ccccc3N4)c2c1`, the growth was 28.3% in the test with NCI-H23 lung; 26% in the test on NCI-H226 lung; 42.8% in the test with NCI-H322M lung; 20.2% in the test on HOP-62 NSCLC; 4.07% (active) in the test on NCI-H460 lung; 31.2% in the test with HOP-92 NSCLC. Also, the growth in the test on NCI-H522 lung was -21.5% (active); in the test with A549/ATCC NSCLC, 10.5%; with 786-0 renal, 10.7%; in the test with DU-145 prostate, -18.3% (active); in the test on K-562 leukemia it was 7.02% (active); in the test on MALME-3M melanoma, 85.9%. Besides, the growth with MDA-MB-231 breast was -17.2% (active); with RXF 393 renal it was 51.9%; in the test with SF-268 CNS, 22.2%; in the test with SF-295 CNS it was 13.9%; in the test on SF-539 CNS, -11.8% (active); with UACC-257 melanoma, 52%. Further, the growth in the test with M14 melanoma is 9.58% (active).
As to `Cc1ccc(/C=N\NC(=O)c2[nH]c3ccc(F)cc3c2-c2ccccc2)cc1`, the growth in the test on NCI-H23 lung was 38%; in the test with NCI-H226 lung, 46.4%; with NCI-H322M lung, 57.7%; with HOP-62 NSCLC it was 42.3%; in the test with NCI-H460 lung it was 3.26% (active); in the test with HOP-92 NSCLC, 4.75% (active). The growth in the test on NCI-H522 lung was -42.3% (active); in the test on A549/ATCC NSCLC it was 23%; in the test with 786-0 renal, 35.1%; in the test with DU-145 prostate it was -2.21% (active); with K-562 leukemia it was 16.9%; with MALME-3M melanoma, 15.6%. For the same molecule, the growth is 36.5% with MDA-MB-231 breast; 47.6% in the test on RXF 393 renal; 38.9% in the test on SF-268 CNS; -6.59% (active) with SF-295 CNS; 21.4% with SF-539 CNS; 59.7% in the test with UACC-257 melanoma. The growth in the test on M14 melanoma is 24.1%.
As for `COc1cccc(-c2nc(-c3ccc(NC(=O)c4ccccc4)cc3)[nH]c2-c2ccnc(Br)c2)c1`, the growth was 27.9% in the test on NCI-H23 lung; 47% in the test with NCI-H226 lung; 41.2% with NCI-H322M lung; 4.28% (active) with HOP-62 NSCLC; 19.1% in the test with NCI-H460 lung; 50.2% in the test on HOP-92 NSCLC. The growth in the test with NCI-H522 lung is 16.2%; in the test on A549/ATCC NSCLC, 39.3%; in the test with 786-0 renal, -10.4% (active); in the test on DU-145 prostate, 62.2%; in the test on K-562 leukemia, 2.4% (active); with MALME-3M melanoma it was 28.7%. For the same molecule, the growth in the test with MDA-MB-231 breast was 34.2%; in the test with RXF 393 renal it was -44.3% (active); in the test on SF-268 CNS it was 51.4%; in the test with SF-295 CNS it was -62.5% (active); in the test with SF-539 CNS, -5.94% (active); in the test on UACC-257 melanoma, 49.4%. Further, the growth in the test on M14 melanoma is 29.6%.

Source of the values: PubChem BioAssay (NCI).
